# Source: PubChem BioAssay (several laboratories)
# In the library only some 27% were active in any assay of this set; here they are far more common.
# CYP2C19 inhib – human CYP2C19 inhibition; inhibition, % at 5 µM; hit rate 21% among 96,000; CYP2C19 Supersomes, luciferin-H EGE luminescence, 30 min; P33261;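 active means CYP2C19 inhibition above a set limit at 5 µM in the primary screen, cut at about 50% in these data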;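 further: plate controls were negative control wells for no effect and 2.5 mM tranylcypromine positive control for full effect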
# CYP2C9 activ – CYP2C9 (human) activation | recombinant CYP2C9, luciferin-H conversion, luminescence; hits give high values; factor 1 = untreated enzyme, 0 = blocked | activation factor at 5 µM | hit rate 1.4% among 96,000 | AID 1024;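 active means activation factor of 2 or more for CYP2C9 at a 5 µM dose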;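 further: 0 = sulfaphenazole-blocked wells and 1 = vehicle-only wells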
# CYP2C9 inhib – blocks human cytochrome P450 2C9; hit rate 20% among 96,000; AID 777; inhibition, % at 5 µM; P11712; CYP2C9 Supersomes, luciferin-H conversion, luminescence;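 active means blocking of liver enzyme CYP2C9 beyond about 50% at 5 µM, limit read from the data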
# Cav3 T inh – blocks human Cav3.2 T-type calcium channel; hit rate 4% among 100,000; Cav3.2-expressing cells, Fluo-4 calcium fluorescence FDSS; hits give low values; O95180; B-score at 10 µM;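 active means single-dose well whose peak fluorescence ratio is a statistical outlier from its plate by either plate-standardised score or position-corrected B-score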
# CYP2C19 act – activators of human cytochrome P450 2C19; P33261; recombinant CYP2C19, luciferin-H EGE luminescence; hits give high values; 0 = fully inhibited enzyme, 1 = untreated enzyme; activation factor at 5 µM; 96,000 tested, under 10 active; AID 1025;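 active means activation factor of at least 2 at 5 µM in the primary screen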;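 further: 0 = wells with 2.5 mM tranylcypromine and 1 = vehicle-only wells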
# * hit, by the source's call; nt = no result shown.
SMILES,CYP2C19 inhib,CYP2C9 activ,CYP2C9 inhib,Cav3 T inh,CYP2C19 act
COc1ccc(-c2ccncc2)cc1OC,nt,nt,nt,0.26,nt
COC(=O)c1cccnc1NC(=S)NNC(=O)c1ccccc1,-6,0.9,12,-0.61,1.1
Cc1ccc(S(=O)(=O)CNC(=O)c2ccccc2)cc1,46,0.9,6,0.02,0.5
C/C=C/C(=O)Nc1cccc(C2=NOC3(C2)C[C@@H](C(N)=O)N(C(=O)C(c2ccccc2)c2ccccc2)C3)c1 (stereo partly drawn),nt,nt,nt,0.031,nt
COc1ccc2c(c1)NC(=O)CC(c1ccccc1)=N2,75*,0.5,49,0.73,0.3
CN(C)C(=O)CSc1nnc(CCNC(=O)OC(C)(C)C)o1,11,1.1,-6,nt,0.9
COc1ccc(Nc2nc(NCc3ccco3)nc(N/N=C/c3ccccc3)n2)cc1,-5,0.4,61*,-7.6*,1
CSc1nc(-c2ccco2)nn1C(=O)c1ccc(C)cc1,-13,1.1,-5,0.15,1.1
O=C(/C=C/c1ccco1)NC(=S)NNC(=O)c1ccco1,nt,nt,nt,-2.6,nt
O=S(=O)(Nc1ccc(S(=O)(=O)N2CCOCC2)cc1)c1ccccc1,7,0.5,46,1.6,0.9
Cc1cc(SCC(=O)N2CCC(c3noc4ccc(F)cc34)CC2)nc2ccccc12,44,0.7,34,-5*,0.6
N#CN=C1CCCCCN1CC(N)=O,2,1,-2,0.63,1
Cc1ccc(-n2ncc(C#N)c2/N=C/N2CCOCC2)cc1,85*,0.4,65*,-0.3,0.1
O=C(O)c1ccc(COc2ccc(/C=N/NC(=O)c3cccs3)cc2)cc1,-2,0.9,8,nt,1
COc1ccccc1C1=NOC(Cn2c(=O)c3c(ncn3C)n(C)c2=O)C1 (stereo not drawn),26,1.5,-48,0.71,0.7
Cc1ccccc1Cn1cc(NC(=O)COc2ccccc2)cn1,21,0.6,42,-2.2,0.8
CC1(c2nnc(-c3cccc(Cl)c3)o2)CC(c2cccnc2)=NO1 (stereo not drawn),nt,nt,nt,1,nt
CCc1cccc2c(C(=O)CSc3nnc(-c4ccoc4C)n3C)c[nH]c12,65*,0.5,53*,-0.97,0.3
O=C(COc1ccccc1Cl)N1CCN(c2ccc([N+](=O)[O-])c(N3CCCCC3)c2)CC1,59*,0.2,84*,-2.5,0.4
CCOc1ccccc1/C=N/NC(=O)c1ccc(Cn2cc([N+](=O)[O-])cn2)o1,29,1.1,-11,0.11,0.7
CC(=O)Nc1ccc2nc(C)n(Cc3ccc(Cl)cc3)c(=O)c2c1,nt,nt,nt,0.33,nt
CC(=O)N1CCc2cc3nc(C)cc(C)c3cc21,4,0.9,7,nt,1
COc1ccccc1N1CCN(C(=O)COc2ccc(C)cc2Br)CC1,50,0.9,9,-3.4,0.5
Cc1cc(-c2nnc(SCC(=O)N3C(C)CCCC3C)o2)no1 (stereo not drawn),56*,0.7,30,-0.4,0.4
Clc1ccc(-c2nc3ccccc3n2OCc2ccccc2)cc1,-3,1.1,-5,-0.56,1
SMILES,CYP2C19 inhib,CYP2C9 activ,CYP2C9 inhib,Cav3 T inh,CYP2C19 act
COc1cc(NC(=O)CSc2nccc(C)n2)c(C(=O)O)cc1OC,-5,1,2,-0.18,1
O=C(Nc1ccc(F)cc1)N1CCn2c(nc3ccccc32)C1,35,0.9,9,0.12,0.6
O=C(C1CCCN(Cc2ccccc2)C1)N1CCc2ccccc2C1 (stereo not drawn),27,1,-2,nt,0.7
Cc1cnc(NC(=O)c2ccc(-c3nc4ccccc4s3)o2)s1,75*,0.4,56*,-1,0.2
O=C(N[C@@H](Cc1ccccc1)C(=O)O)c1c(F)c(F)c(F)c(F)c1F,nt,nt,nt,1.5,nt
COc1ccc(O)c(C(=O)c2cnn(C(=O)c3cc(C)oc3C)c2)c1,6,1.2,-17,2,0.9
CCCc1cc(=O)[nH]c(SCC(=O)N(CC)C2CCS(=O)(=O)C2)n1 (stereo not drawn),4,0.8,23,0.7,1
O=c1c2ccccc2ncn1-c1ccc(Cl)c(Cl)c1,nt,nt,nt,0.53,nt
CC(=O)c1cccc(Nc2nc(=O)c3cccnc3s2)c1,74*,0.2,78*,0.12,0.3
COc1ccc(OCCC(=O)NC2=NCCS2)cc1,76*,1.2,-18,0.17,0.2
O=C(Cn1nnc(-c2ccccc2Cl)n1)NCc1ccc2c(c1)OCO2,6,0.1,94*,-3.2,0.9
CC(=O)c1sc(NC(=O)C(C)(C)C)nc1C,nt,nt,nt,1,nt
CC1CN(C2CCN(C(=O)c3ccccc3)CC2)CC(C)O1 (stereo not drawn),-6,1.1,-8,0.17,1.1
O=C(NCc1cccs1)c1cnc2sccn2c1=O,1,1,2,nt,1
CCCc1cc(=O)oc2cc(OCC(=O)OC)cc(OCC(=O)OC)c12,49,0.4,61*,0.12,0.5
Cn1c(=O)c(NCCc2ccccc2)c2c3c(cccc31)C(=O)c1ccccc1-2,78*,0,98*,-11*,0.2
O=C(CCCCCn1c(=O)[nH]c2ccsc2c1=O)NCc1ccc(F)cc1,35,0.1,88*,0.65,0.6
CCOC(=O)N1CCN(c2ncnc3c2[nH]c2ccc(F)cc23)CC1,60*,0.5,49,0.21,0.4
COc1ccccc1CN(Cc1ccco1)S(=O)(=O)c1ccc(-n2cnnn2)c(OC)c1,67*,0.2,85*,-1.3,0.3
COc1ccc(S(=O)(=O)Cc2ccc(C(=O)NCc3cccs3)o2)cc1,27,0.4,60*,1.8,0.7
COC(=O)Cn1c(=NC(=O)CSC(C)=O)sc2ccccc21,-5,0.5,50,-6.2*,1.1
Cn1c(=O)c2c(-c3ccccc3)n(-n3cnnc3)cc2n(C)c1=O,-14,1,-4,1.4,1.1
COc1cc([C@@H]2c3cc4c(cc3[C@@H](O)[C@@H](CO)[C@@H]2CO)OCO4)cc(OC)c1O[Si](C)(C)C(C)(C)C,nt,nt,nt,-1,nt
C=CCNS(=O)(=O)c1sccc1/C=N/O,60*,1,2,0.4,0.4
CCOC(=O)CC(=O)CSc1nc2nc(C)cc(C)n2n1,19,0.8,17,1.8,0.8
O=C(CCn1nc(-c2ccccc2)ccc1=O)N1CCN(c2ccccn2)CC1,13,0.9,10,nt,0.9
Cc1ccc(S(=O)(=O)Nc2cc(NC(=O)CN3CCOCC3)ccc2Cl)cc1,33,0.1,86*,1.1,0.7
O=C(NCc1ccco1)C(c1ccccc1F)N(CC1CCCO1)C(=O)Cn1nnc2ccccc21 (stereo not drawn),2,0.9,12,nt,1
Cc1ccc(NC(=O)CN(C)C(=O)CSc2n[nH]c(N)n2)cc1,-1,0.9,7,-0.0086,1
O=C(c1nn2c(C(F)(F)F)cc(-c3ccco3)nc2c1Br)N1CCCc2ccccc21,79*,0.2,76*,-1.3,0.2
